Experimental data: the supplement of paper PMC6555819

What was measured:
Assay in all cases: PBM binding z-score (relative to random genomic background probes); higher = stronger binding; sequences stand for … in GC…GCGATTGACAGCGTAGAATGAAGG
[1] = test system: PPARg:RXRa DBDmut IVT, anti-RXR (DBD mutation: RXRa K156A/R161A, NR concentration 270 nM, RXRa partner concentration 90 nM)
Method in brief: (§1)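 Custom Agilent 4×180K protein-binding microarrays carried double-stranded probes. Their 34-nt variable regions held direct-repeat seeds, single-nucleotide variants, half-site ablations and random human genomic background sequences. Arrays were incubated 1 h with ligand-free nuclear receptor dimers in PBS pH 7.4, 2% milk, 0.02% Triton X-100, 1 mM DTT, 0.2 mg/mL BSA and 0.4 mg/ml salmon testes DNA. Antibodies against each partner (one per run) detected binding, and scanned fluorescence was regression-normalized. Binding z-scores use random background probes as reference.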

[2] = test system: PPARg:RXRa IVT, anti-PPARg (NR concentration 270 nM, RXRa partner concentration 90 nM)
Method in brief: as §1

[3] = test system: PPARg DBDmut:RXRa IVT, anti-PPARg (DBD mutation: PPARg1 K132A/R137A, NR concentration 270 nM, RXRa partner concentration 90 nM)
Method in brief: as §1

[4] = test system: PPARg DBDmut IVT, anti-PPARg (DBD mutation: PPARg1 K132A/R137A, NR concentration 270 nM)
Method in brief: as §1

[5] = test system: PPARg homodimer (NR concentration 180 nM)
Method in brief: as §1

[6] = test system: PXR:RXRa (NR concentration 270 nM, RXRa partner concentration 90 nM)
Method in brief: as §1

[7] = test system: PXR homodimer (NR concentration 270 nM)
Method in brief: as §1

[8] = test system: RARa:RXR (NR concentration 270 nM, RXRa partner concentration 90 nM)
Method in brief: as §1

[9] = test system: RARa homodimer (NR concentration 270 nM)
Method in brief: as §1

[10] = test system: RARb:RXRa (NR concentration 270 nM, RXRa partner concentration 90 nM)
Method in brief: as §1

[11] = test system: RARb homodimer (NR concentration 270 nM)
Method in brief: as §1

[12] = test system: RARg:RXRa (NR concentration 270 nM, RXRa partner concentration 90 nM)
Method in brief: as §1

[13] = test system: RARg homodimer (NR concentration 270 nM)
Method in brief: as §1

[14] = test system: RXRa DBDmut IVT, anti-RXR (DBD mutation: RXRa K156A/R161A, NR concentration 90 nM)
Method in brief: as §1

[15] = test system: RXRa homodimer (NR concentration 180 nM)
Method in brief: as §1

[16] = test system: THRa:RXRa (NR concentration 90 nM, RXRa partner concentration 90 nM)
Method in brief: as §1

[17] = test system: THRa homodimer (NR concentration 90 nM)
Method in brief: as §1

[18] = test system: VDR homodimer (NR concentration 270 nM)
Method in brief: as §1

| Sequence | PBM binding z-score [1] | PBM binding z-score [2] | PBM binding z-score [3] | PBM binding z-score [4] | PBM binding z-score [5] | PBM binding z-score [6] | PBM binding z-score [7] | PBM binding z-score [8] | PBM binding z-score [9] | PBM binding z-score [10] | PBM binding z-score [11] | PBM binding z-score [12] | PBM binding z-score [13] | PBM binding z-score [14] | PBM binding z-score [15] | PBM binding z-score [16] | PBM binding z-score [17] | PBM binding z-score [18] |
| --- | --- | --- | --- | --- | --- | --- | --- | --- | --- | --- | --- | --- | --- | --- | --- | --- | --- | --- |
| CCTACTGGGCCAAGGTCATTGGTCAGTCAAAGCA | 3.94 | 4.88 | -0.325 | -0.629 | 1.86 | 3.62 | 1.12 | 3.85 | 0.172 | 3.56 | 3.51 | 3.85 | 3.86 | 0.988 | 3.73 | 3.48 | 2.62 | 3.41 |
| CCTAGCAGGCTAATCTGGGTCACTCAAGGCTTGA | 4.46 | 5.23 | 0.678 | 0.0667 | 0.493 | 0.328 | -0.671 | 1.34 | -0.634 | 1.07 | 1.8 | 0.393 | 0.769 | 0.246 | 0.687 | 3.19 | 0.623 | 0.114 |
| ATATGTAGGTTACATCCGGGTGATTCAGGCTATG | 6.76 | 7.32 | 2.76 | 2.26 | 1.49 | 0.723 | 0.414 | 0.999 | 0.428 | 1.05 | 0.887 | 1.19 | 1.11 | 0.378 | 1.27 | 2.07 | 0.9 | 0.101 |
| TCGAGTAGTTTAGGGGCATTCAGAATGGCGTCGA | 0.75 | -0.281 | -0.799 | -1.01 | -0.288 | 0.444 | -0.187 | 0.532 | -0.906 | 0.653 | 0.436 | 0.014 | -0.0825 | 0.68 | 0.467 | 1.33 | 0.108 | 1.55 |
| TCTCGGAGGACACGAAAGGTCAGATCTCGACATC | 2.03 | 1.5 | -0.0755 | -0.793 | 2.23 | 3.88 | 0.563 | 3.78 | 0.369 | 4.15 | 4.71 | 4.58 | 4.87 | 1.53 | 3.65 | 3.82 | 1.45 | 1.13 |
| TCAGACAGGTGAAGGTCACTCAGGTACGCAGTCG | 3.07 | 2.84 | 0.351 | 0.266 | 2.38 | 4.02 | 0.556 | 3.78 | 0.971 | 4.01 | 4.11 | 3.63 | 4.11 | 1.7 | 3.51 | 3.79 | 1.43 | 2.39 |
| CCTACTGGGCCATCAGGTCATTGGTATCAACGTT | 4.05 | 5.2 | -1.01 | -0.269 | 1.09 | 1.67 | 0.395 | 2.04 | -0.0401 | 2.25 | 2.99 | 1.93 | 1.66 | 0.149 | 0.958 | 3.33 | 3.05 | 1.64 |
| TCGTGTAGGTTACCAATGGGGCATTCAGCTTTCT | 3.06 | 2.01 | 0.246 | 0.154 | 1.17 | 0.375 | -0.304 | 0.543 | -0.0616 | 1.31 | 1.15 | 1.46 | 0.613 | 0.901 | 0.634 | 0.276 | 0.371 | -0.0857 |
